Screening results (PubChem)
A selection: hits, their analogues and other compounds. The true share with any hit is near 3.2%.
Sm TGR block: qHTS Assay for the Inhibitors of Schistosoma Mansoni Peroxiredoxins. hit rate 3% among 360,000. Potency, µM (series often up to 114 µM), without a hit: top-dose activity change, negative = inhibition, usual class: inhibitors. AID 485364, 2010. Schistosoma mansoni thioredoxin glutathione reductase (TGR), Q962Y6. purified TGR, DTNB reduction, TNB absorbance 405 nm; also: nearly all actives have a fitted effect of over 60% in size
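Kinetic colorimetric format: TGR-catalysed, NADPH-driven DTNB reduction monitored via TNB absorbance. Enzyme dispensed at 20 nM; compound exposure 15 min at room temperature before reaction start.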
LmPK inhibitor: qHTS Assay for Inhibitors of Leishmania Mexicana Pyruvate Kinase (LmPK); Q27686; purified LmPK, Kinase-Glo ATP luminescence, 1 h; Potency, µM (titrated, usually from 57.5 µM), inactives show at the highest dose activity change, negative = inhibition, usual class: inhibitors; hit rate 0.37% among 290,000; AID 1721, 2009
Target sequence (Q27686 whole entry, looked up): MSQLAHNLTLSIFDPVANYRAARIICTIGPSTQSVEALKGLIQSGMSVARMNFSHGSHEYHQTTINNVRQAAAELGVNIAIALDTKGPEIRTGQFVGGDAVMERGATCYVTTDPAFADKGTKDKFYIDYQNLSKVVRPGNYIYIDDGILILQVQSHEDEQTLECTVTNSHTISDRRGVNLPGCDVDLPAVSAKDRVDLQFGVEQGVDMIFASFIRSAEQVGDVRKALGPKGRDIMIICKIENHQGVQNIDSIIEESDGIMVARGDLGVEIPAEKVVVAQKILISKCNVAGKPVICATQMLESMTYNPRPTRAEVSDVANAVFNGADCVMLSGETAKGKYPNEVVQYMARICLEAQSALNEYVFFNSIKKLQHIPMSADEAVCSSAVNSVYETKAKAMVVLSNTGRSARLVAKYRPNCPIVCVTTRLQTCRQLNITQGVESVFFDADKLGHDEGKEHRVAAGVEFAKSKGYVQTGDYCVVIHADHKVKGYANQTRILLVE
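Pyruvate kinase activity monitored as ATP production (luciferase luminescence). Conditions: 0.1 nM enzyme, 0.5 mM PEP, 0.1 mM ADP, 1 h, RT; normalized against uninhibited and no-enzyme wells.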
AMA1 RON2 block: qHTS for Inhibitors of AMA1-RON; Towards Development of Antimalarial Drug Lead: Primary Screen. Plasmodium falciparum AMA1 (3D7) - RON2 peptide interaction. AlphaScreen AMA1-biotinylated RON2 peptide binding. Potency, µM (top dose mostly 58.2 µM), without a hit: at the highest dose activity change, negative = inhibition, most hits filed as inhibitors. hit rate 0.2% among 360,000;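 also: 0% = vehicle wells and -100% = peptide control; nearly all actives have a fitted effect of over 45% in size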
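AMA1 (3D7) with his tag at 25 nM final met compounds first, then biotinylated RON2 peptide at 25 nM; detection used donor plus acceptor beads, 10 µg/mL apiece, read by AlphaScreen after 30 min at room temperature.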
Tb PYK inh: qHTS of Trypanosoma Brucei Inhibitors; hit rate 0.12% among 410,000; Potency, µM (titrated, usually from 76.8 µM), for inactives: top-dose activity, negative = inhibition, actives largely listed as inhibitors; pyruvate kinase (Trypanosoma brucei), Q57TT1; TbPYK enzyme, Kinase-Glo Plus ATP luminescence, 45 min; also: nearly all actives have a fitted effect of over 50% in size
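TbPYK + substrate in 50 mM TEA pH 7.2, 100 mM KCl, 10 mM MgCl2, 0.05% BSA, 0.01% Tween-20; cpd pinned; ADP 130 uM final; 45 min RT; Kinase-Glo Plus 10 min; luminescence endpoint.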
RE007 growth inh: qHTS Assay for Inhibitors of the HIV-1 protein Vpr | S. pombe RE007 Vpr strain, BacTiter-Glo ATP luminescence, 24 h | Potency, µM (doses to about 92.2 µM), for inactives: at the highest dose activity change, negative = less growth, most hits filed as inhibitors | hit rate 0.21% among 360,000; active = well fitted falling curve with a large enough effect; inconclusive = small, poorly fitted or top-dose-only effect; inactive = no such curve, though single readings can be large or run the other way; also: nearly all actives have a fitted effect of over 50% in size
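Fission yeast strain RE007, carrying one chromosomally integrated HIV-1 vpr copy, was seeded at OD 0.01 in PMG+AL medium with 23 nL pinned compound. After 24 h at 30 °C and 99% humidity, viability was read by BacTiter-Glo luminescence.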
* hit, by the source's call; u = inconclusive; x = no result shown; [ ] = remark or other dose. Unless noted, calls follow the shape of the dose curve; as a rule, active = well fitted curve in the direction sought with a large enough effect; inconclusive = small, poorly fitted or top-dose-only effect, or another doubt; inactive = no such curve, though single readings can be large; an effect the other way counts as inactive or inconclusive. Unless noted, % is scaled to controls: 0 for no effect and ±100 for the full control effect; potency is read from the fitted curve at half-maximal effect.

SMILES	Sm TGR block	LmPK inhibitor	AMA1 RON2 block	Tb PYK inh	RE007 growth inh
Cc1ccc(C(=O)NCC(c2ccco2)S(=O)(=O)c2ccccc2)cc1C (stereo not drawn)	-16%	x	x	0%	x
O=C(CCNc1ccc(F)c(Cl)c1)c1ccco1	8.9µM*	-3%	24%	2%	-24%
COc1ccc(C2C(C(=O)/C=C/c3ccco3)=C(O)C(=O)N2CCN2CCOCC2)cc1 (stereo not drawn)	14µM*	1%	-9%	-10%	-6%
O=C1CC(N2CCN(c3ccc(O)cc3)CC2)C(=O)N1Cc1cccs1 (stereo not drawn)	50µM*	-14%	-1%	u	-27%
Cc1cc(=O)n2nc(N3CCC(C(=O)Nc4ccc(C(C)C)cc4)CC3)sc2n1	4%	x	x	-1%	x
Cc1ccc2c(c1N)C(=O)c1ccccc1C2=O	-11%	x	u	-8%	-28%
CC(=O)O[C@]1(C(=O)CO)[C@@H](C)C[C@H]2[C@@H]3CCC4=CC(=O)C=C[C@]4(C)[C@@]3(F)[C@@H](O)C[C@]21C	x	x	x	4%	x
O=C(c1cc2ccccc2oc1=O)N1CCN(c2ccc(Cl)cc2)CC1	1%	x	x	-4%	x
CCCCn1c(NC(=O)c2ccco2)c(S(=O)(=O)c2ccc(C)cc2)c2nc3ccccc3nc21	u	-4%	-9%	-4%	-13%
CCN(CC)c1ccc(C=C2C(=O)OC(c3ccccc3)OC2=O)cc1 (stereo not drawn)	-27%	-6%	-15%	-5%	12%
CCOC(=O)c1c(S(=O)(=O)NCC(=O)Nc2ccc(F)cc2C)c(C)n(C)c1C	5%	x	x	4%	x
OC(c1ccccc1)C1CN(Cc2ccccc2)CCC1(O)c1ccccc1 (stereo not drawn)	20µM*	0%	-9%	1%	-3%
COc1ccc(NC(=O)c2c(NCc3sccc3C)sc3c2CCCCC3)c(OC)c1	13µM*	x	x	u	x
Cc1ccc(C)c(N2CCN(C(=O)Cn3cccc3)CC2)c1	40µM*	1%	-14%	0%	-21%
c1ccc(OCc2nc3ccccc3[nH]2)cc1	-1%	11µM*	-9%	0%	-4%
Cc1cc(C)n(C(=O)c2c([N+](=O)[O-])c(C)nn2C)n1	10%	-2%	3%	-2%	0%
CCc1cc[n+](-c2nc3ccccc3nc2C(=C=[N-])C#N)cc1	-15%	-1%	-6%	x	1%[3.69 µM]
CCN1CCOC(=O)C1CC(=O)Nc1cc(C)ccc1OC (stereo not drawn)	18µM*	x	x	-16%	x
c1ccc(CSc2nnc(-c3ccco3)n2Cc2ccco2)cc1	45µM*	-3%	-9%	-1%	21%
N#CC1=C(N)Oc2cc(O)c(Cl)cc2C1c1cccnc1 (stereo not drawn)	32µM*	1%	-27%	-14%	16%
CCN(CC)c1ccc(NC(=O)Cn2nc(C)n3cccc3c2=O)c(C)c1	4%	x	x	-13%	x
CCOc1ccc(C(=O)Nc2nnc(S(=O)(=O)N(C)Cc3ccco3)s2)cc1	u	-1%	13%	0%	1%
O=C(O)Cc1sc(Nc2ccccc2)nc1-c1ccc(Cl)cc1	45µM*	0%	13%	-17%	-2%
O=C(NC1CCCCCC1)c1ccc([N+](=O)[O-])s1	-4%	x	-2%	4%	45µM*
COc1ccc(Cc2c(C)nn(-c3nc(C)c(C(=O)Nc4cccc(C(C)=O)c4)s3)c2C)cc1	-1%	x	x	-8%	x
SMILES	Sm TGR block	LmPK inhibitor	AMA1 RON2 block	Tb PYK inh	RE007 growth inh
COCCCNc1nc2c(-c3cccc(Br)c3)nnn2c2ccccc12	-3%	x	x	-2%	x
CCOc1ccc(CCNC(=O)CCCc2nnc3n(CC)c(=O)c4sccc4n23)cc1OCC	3%	x	x	1%	x
COc1ccc2[nH]c(=O)cc(C(=O)O)c2c1	-6%	1%	22µM*	-2%	-2%
Cc1ccc(/C=C/C(=O)O)cc1S(=O)(=O)NCCCO	40µM*	-3%	8%	5%	-2%
Cc1cccc(C(=O)n2c(=S)nc3ccccn32)c1	7%	13µM*	-2%	-20%	u
CC(=O)C1=C(C)NC(SCC(=O)c2ccc(F)cc2)=C(C#N)C1CC(C)C (stereo not drawn)	u	23%	-5%[2.32 µM]	14µM*	-15%
COc1c(C)cc(S(=O)(=O)Nc2cccc(-c3ccc(N4CCOCC4)nn3)c2)c(C)c1C	4%	x	x	-16%	x
N#C/C(=C1/SC[C@@H](c2ccc(Cl)cc2Cl)S1)n1ccnc1	x	x	x	6%	x
O=C1CN(C(=O)c2ccc(S(=O)(=O)N3CCCC3)cc2)C(c2ccccc2)c2cc(Br)ccc2N1 (stereo not drawn)	5%	x	x	2%	x
CCc1ccc(C(=O)CC2(O)C(=O)N(CCc3ccccc3)c3ccc(Cl)cc32)cc1 (stereo not drawn)	-5%	x	x	2%	x
Cc1ccc(N(Cc2cc3ccc(C)cc3[nH]c2=O)C(=O)c2cccs2)cc1	4%	0%	10%	-6%	-3%
NC(=O)C1CCN(C2CC(=O)N(c3cccc(F)c3)C2=O)CC1 (stereo not drawn)	35µM*	-2%	3%	3%	14µM*
O=C(NC1CCCCC1)C(c1cccs1)N(C(=O)c1ccccn1)c1ccccc1 (stereo not drawn)	-3%	3%	-3%	1%	6%
CCNC(=S)N(Cc1ccco1)Cc1cc2cc3c(cc2[nH]c1=O)OCCO3	-24%	3%	16%	5%	6%
Cc1cc(N2CCN(c3ccc(F)cc3)CC2)n2nc(-c3ccc(Cl)cc3)nc2n1	8%	x	x	-1%	x
O=C(N/N=C/c1c(O)n(-c2cccc3ccccc23)c(=O)[nH]c1=O)c1ccncc1	14µM*	12%	-7%	0%	-14%
CN(C)c1ccc(NC2=C([N+](=O)[O-])CS(=O)(=O)C2)cc1	2.2µM*	3%	0%	3%	-4%
Cc1ccc(C2/C(=C(\O)c3c(C)nc4ccccn34)C(=O)C(=O)N2CCN(C)C)o1 (stereo not drawn)	32µM*	0%	13%	1%	86%
CCN(CC)c1ccc(/C=C/C(=O)C2C(=O)C=C(C)OC2=O)cc1 (stereo not drawn)	8.9µM*	u	44%	-17%	-4%
Cc1ccc(/C=C/C(=O)O)cc1S(=O)(=O)Nc1ccc2c(c1)OCO2	-19%	1%	-5%	-6%	-14%
Cc1ccccc1Cn1ccn(-c2ccc(F)c(F)c2)c(=O)c1=O	1%	x	x	2%	x
Cn1c(-c2cccc([N+](=O)[O-])c2)cnc1NCc1cccc([N+](=O)[O-])c1	0%	1%	u	23%	-9%
Cn1ncc(Cl)c1C(=O)Nc1cccc(Cl)c1	45µM*	2%	5%	u	u
O=c1c(C(c2ccccc2)c2c(O)nc3n(c2=O)CCCS3)c(O)nc2n1CCCS2	4.5µM*	5%	32%	-9%	-2%
